High-throughput results from PubChem BioAssay.
This is a sample that favours compounds with a hit; in the whole collection about 11% have one here.
Lmaj promast: Leishmania major promastigote growth inhibition; Leishmania major promastigotes, resazurin fluorescence viability; inhibition, % at 10 µM; 200,000 tested, 9% active; AID 1063; in the data active means inhibition above about 50%;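 further: promastigotes grown with compound for 44 hours at 28 °C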
WT yeast gro inh: growth inhibition of WT yeast, mitochondrial fusion screen; inhibition, % at 10 µM; 190,000 tested, 2.1% active; mitochondrial fusion phenotypic screen, WT strain; in the data active means inhibition above about 58%; tested in S. cerevisiae
Ins promoter up: MIN6 insulin promoter up-regulation. MIN6 insulin promoter-GFP reporter, high-content imaging; stronger effect = higher value. z-score at 5 µM. 190,000 tested, 0.3% active. AID 1625;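 active means z-score above 3 at 5 µM with at least 500 cells counted in the well; inconclusive means wells under 500 cells, flagged as cytotoxic or low count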
Autophagy HCS: modulators of autophagy. calls only at 10 µM (by protocol). MEF GFP-LC3 puncta imaging; test concentration mostly 10 µM. 190,000 tested, 0.98% active;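 active means percentage of spot-positive cells more than 3 SD above its plate mean, without a fluorescence outlier flag or 80% toxicity; inconclusive means no clear call, values can overlap the other calls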;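 further: spot-positive cell cutoff set from DMSO-treated cells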
Insulin prom inh: TRM-6 insulin promoter activity inhibition | TRM-6 cells (human fetal islet line), insulin promoter-eGFP reporter, imaging; reporter expression induced with tamoxifen | inhibition, % at 2 µM | 130,000 tested, 0.9% active | AID 1273;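 active means inhibition above the mean plus 3 SD, with well images judged a real hit on visual review, cut at about 60% in these data, passing the limit was not always enough; inconclusive means inhibition over the cutoff but images rejected on review; inactive means inhibition not above the cutoff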
Numbers without * were called inactive; i = inactive; ? = inconclusive; . = no result given; + = active, no number.

SMILES	Lmaj promast	WT yeast gro inh	Ins promoter up	Autophagy HCS	Insulin prom inh
O=C(CSc1nc2ccccc2c(=O)n1-c1ccc(F)cc1)Nc1ccc2c(c1)CCC2	81*	14	.	i	-31
O=c1oc2ccccc2c2c1ncn2CCN1CCOCC1	2	-13	0.69	i	33
CCOC(=O)c1ccc(NC2=CC(=O)C(=O)c3ccccc32)cc1	100*	1	-0.33	i	21
CC(C)(C)NCCOCCOc1ccccc1-c1ccccc1	35	-7	-0.08	i	.
COC(=O)c1ccc(NC(=O)COc2ccc([N+](=O)[O-])cc2)cc1	.	.	2.2	.	.
CC(=O)c1c(O)cc(C)n(-c2ccc(F)cc2)c1=O	-3	-5	1	i	17
Cc1ccc(-n2cc(S(=O)(=O)c3ccc(C)cc3)[nH]c2=O)cc1	1	-7	-0.28	i	.
CN1CCC(Oc2ccccc2Sc2ccc(C(F)(F)F)cc2)CC1	99*	73	-1.6	i	-45
Cc1ccc(-n2c(C)cc(/C=N/NC(N)=S)c2C)cc1	100*	-19	0.07	i	-45
CN(C)C(=O)CSc1nnc(CCCCCNC(=O)OC(C)(C)C)o1	-4	65*	-0.58	i	.
COc1ccccc1NS(=O)(=O)c1cc(NC(=O)c2ccc3c(c2)OCCO3)ccc1C	58*	44	0	i	-44
COc1ccccc1NC(=O)c1sc2nc(Cc3ccccc3)cc(C(F)(F)F)c2c1N	6	-4	0.13	+	41
O=C(NC(=S)Nc1ccc(CN2CCCCC2)cc1)c1cccc(OCc2ccccc2)c1	84*	72*	-2.7	i	.
CC1(C)CC(=O)C(C2C3=C(CC(C)(C)CC3=O)OC3=C2C(=O)CC(C)(C)C3)=C(O)C1	.	.	0.46	.	.
NNc1nc(-c2ccccc2)cc(-c2ccccc2O)n1	89*	10	.	i	50
Cc1ccccc1S(=O)(=O)c1c(C)cc(C)n(CC(C)C)c1=O	91*	68*	0.46	i	-3
COc1cc(/C=C2\CCc3ccccc3C2=O)cc(OC)c1OC	77*	-1	-0.27	i	17
CC1CCCN(CC(O)COc2ccc(Cl)cc2)C1 (configuration not stated)	91*	-21	0.21	i	.
CC(=O)Nc1ccc(NC(=O)C(C)N2CCN(S(=O)(=O)c3ccc(C)cc3)CC2)cc1 (configuration not stated)	-4	-20	-0.14	i	.
Cc1ccnc(NC(c2ccsc2)c2ccc3ccc(C)nc3c2O)c1 (configuration not stated)	5	-7	-0.73	i	-26
CCOc1ccc2nc(N/C(N)=N/C(=S)Nc3ccc(OC)cc3)nc(C)c2c1	72*	17	-1.5	i	.
CN(Cc1ccccc1)C(=O)C1CCN(Cc2ccc(F)cc2)CC1	89*	-2	-1	i	23
CCN(CC)C(=S)Nc1ccc(Cl)c(Cl)c1	62*	17	-0.11	i	-21
Cc1cc2c(cc1C)C(c1cccc([N+](=O)[O-])c1)CC(=O)N2 (configuration not stated)	53*	16	0.81	i	-44
Cc1cc(OCCCCCN2CCCC2)ccc1Cl	99*	17	-0.1	i	37
SMILES	Lmaj promast	WT yeast gro inh	Ins promoter up	Autophagy HCS	Insulin prom inh
c1ccc(CN2CCC(N3CCN(Cc4ccc5c(c4)OCO5)CC3)CC2)cc1	.	.	0.19	.	.
O=C(Oc1cccc2cccnc12)c1cccc(N2C(=O)C3C4CCC(C4)C3C2=O)c1 (configuration not stated)	97*	0	.	i	.
COc1ccc([N+](=O)[O-])cc1N(CC(=O)N1CCCC1)S(C)(=O)=O	-9	7	0.12	i	26
O=C(NCC1OCCc2ccccc21)c1cc(COc2c(F)cccc2F)on1 (configuration not stated)	2	12	-0.3	i	.
CCCCNCc1cc(Br)c(OCc2cccs2)c(OC)c1	101*	1	-0.93	i	-43
COc1ccc(C(=O)C2CCCN(Cc3ccc4c(c3)OCCO4)C2)cc1F (configuration not stated)	.	.	0.13	.	.
CC1(C)CCCC(C)(C)N1CC(O)COCCOc1ccc(Br)cc1 (configuration not stated)	4	7	0.03	i	-19
COc1ccc(-c2nc(C#N)c(N3CCC(C(N)=O)CC3)o2)cc1OC	11	-29	-0.5	i	75*
COc1ccc(C(CNC(=O)c2cccc(Br)c2)N2CCCC2)cc1 (configuration not stated)	54*	-8	-1.3	i	-27
Cc1c(C(=O)N2CCC(Cc3ccccc3)CC2)cccc1[N+](=O)[O-]	14	23	0.25	i	56
CC1(C)CC(N2CCN(c3ccccc3)CC2)=CC(=[N+]2CCCC2)C1	99*	6	?	i	.
O=C(CCN1CCCC1)Nc1ccccc1	-2	12	-1	i	43
OCCN1CCN(C(c2cccs2)c2ccc3cccnc3c2O)CC1 (configuration not stated)	53*	1	0.01	.	.
O=C(/C=C\c1ccc2c(c1)OCO2)CC1(O)C(=O)Nc2ccccc21 (configuration not stated)	.	.	0.09	.	.
Clc1ccc2nc3ccccn3c2c1	10	27	0.98	i	68
COc1cccc(Sc2ccccc2/C=N/NC(N)=O)c1	-1	-19	-0.88	i	-28
CC(NC(=O)c1ccc(F)cc1)c1ccc(F)cc1 (configuration not stated)	56*	-14	0.41	i	-30
N#C/C(=C\C1=C(N2CCOCC2)C(=C\c2ccc(Cl)cc2)/CC1)C(=O)Nc1ccccc1F	13	-9	3.3*	+	i
CC(=O)N1CCCc2cc(S(=O)(=O)N(CC(C)C)CC(C)C)ccc21	85*	-8	-0.64	i	9
Cc1ccc(C)c(N2CCN(c3cnn(-c4nc5ccccc5s4)c(=O)c3Cl)CC2)c1	32	4	-0.52	i	-18
COc1cccc2[nH]c3c(N4CCCCC4)ncnc3c12	96*	6	0.03	i	-43
CSCCC(NC(=O)c1ccccc1)C(=O)OCC(=O)Nc1ccc(C)c(Cl)c1 (configuration not stated)	24	24	-0.22	i	-14
Cc1ccc(/C=[N+](\[O-])c2ccc(N(C)C)cc2)c2nsnc12	32	77*	.	i	.
CCCN1CC=C2C(C#N)=C(N)C(C#N)(C#N)C(c3cccc(OC)c3OC)C2C1 (configuration not stated)	20	-9	.	?	-212
CCOC(=O)C1(C)C=C(Nc2ccc(C)cc2)C(=O)N1c1ccc(C)cc1 (configuration not stated)	2	-12	-0.06	i	70*
SMILES	Lmaj promast	WT yeast gro inh	Ins promoter up	Autophagy HCS	Insulin prom inh
C/C(CC(=O)Nc1cccc(Cl)c1Cl)=N\NC(=O)c1ccccc1C	15	10	0.44	i	-100
CCOC(=O)N1CCC(NC(=O)C2CCN(C(=O)c3cc4sccc4n3CC)CC2)CC1	.	.	-0.96	.	.
CC(CC(=O)Nc1ccc(C(N)=O)cc1)c1ccccc1 (configuration not stated)	26	4	-0.9	i	31
Cc1[nH]nc2c1C(c1cccc(O)c1)C1=C(CC(C)(C)CC1=O)N2 (configuration not stated)	-4	5	0.13	i	19
O=C(C(Cc1ccccc1)n1cccc1)N1CCN(c2ccccc2)CC1 (configuration not stated)	9	11	0.84	i	.
COc1cc(-c2nc(CN(C)C(C)c3ccncn3)c(C)o2)ccc1F (configuration not stated)	10	17	0.83	i	.
